Most compounds without a hit are left out; they make up all but 1.1% or so of the library.
SRC1 inh: inhibits human SRC1 coactivator | Q15788 | HEK293 GAL4-SRC1 luciferase reporter, luminescence | 0.12% of 360,000 active | AID 588354 | inhibition, % at 3.6 µM;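 active = inhibition above the campaign mean plus 3 SD, with each screening campaign given its own cutoff, cut at about 60% in these data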
Target sequence (Q15788 whole entry, looked up, the tested form may be a part): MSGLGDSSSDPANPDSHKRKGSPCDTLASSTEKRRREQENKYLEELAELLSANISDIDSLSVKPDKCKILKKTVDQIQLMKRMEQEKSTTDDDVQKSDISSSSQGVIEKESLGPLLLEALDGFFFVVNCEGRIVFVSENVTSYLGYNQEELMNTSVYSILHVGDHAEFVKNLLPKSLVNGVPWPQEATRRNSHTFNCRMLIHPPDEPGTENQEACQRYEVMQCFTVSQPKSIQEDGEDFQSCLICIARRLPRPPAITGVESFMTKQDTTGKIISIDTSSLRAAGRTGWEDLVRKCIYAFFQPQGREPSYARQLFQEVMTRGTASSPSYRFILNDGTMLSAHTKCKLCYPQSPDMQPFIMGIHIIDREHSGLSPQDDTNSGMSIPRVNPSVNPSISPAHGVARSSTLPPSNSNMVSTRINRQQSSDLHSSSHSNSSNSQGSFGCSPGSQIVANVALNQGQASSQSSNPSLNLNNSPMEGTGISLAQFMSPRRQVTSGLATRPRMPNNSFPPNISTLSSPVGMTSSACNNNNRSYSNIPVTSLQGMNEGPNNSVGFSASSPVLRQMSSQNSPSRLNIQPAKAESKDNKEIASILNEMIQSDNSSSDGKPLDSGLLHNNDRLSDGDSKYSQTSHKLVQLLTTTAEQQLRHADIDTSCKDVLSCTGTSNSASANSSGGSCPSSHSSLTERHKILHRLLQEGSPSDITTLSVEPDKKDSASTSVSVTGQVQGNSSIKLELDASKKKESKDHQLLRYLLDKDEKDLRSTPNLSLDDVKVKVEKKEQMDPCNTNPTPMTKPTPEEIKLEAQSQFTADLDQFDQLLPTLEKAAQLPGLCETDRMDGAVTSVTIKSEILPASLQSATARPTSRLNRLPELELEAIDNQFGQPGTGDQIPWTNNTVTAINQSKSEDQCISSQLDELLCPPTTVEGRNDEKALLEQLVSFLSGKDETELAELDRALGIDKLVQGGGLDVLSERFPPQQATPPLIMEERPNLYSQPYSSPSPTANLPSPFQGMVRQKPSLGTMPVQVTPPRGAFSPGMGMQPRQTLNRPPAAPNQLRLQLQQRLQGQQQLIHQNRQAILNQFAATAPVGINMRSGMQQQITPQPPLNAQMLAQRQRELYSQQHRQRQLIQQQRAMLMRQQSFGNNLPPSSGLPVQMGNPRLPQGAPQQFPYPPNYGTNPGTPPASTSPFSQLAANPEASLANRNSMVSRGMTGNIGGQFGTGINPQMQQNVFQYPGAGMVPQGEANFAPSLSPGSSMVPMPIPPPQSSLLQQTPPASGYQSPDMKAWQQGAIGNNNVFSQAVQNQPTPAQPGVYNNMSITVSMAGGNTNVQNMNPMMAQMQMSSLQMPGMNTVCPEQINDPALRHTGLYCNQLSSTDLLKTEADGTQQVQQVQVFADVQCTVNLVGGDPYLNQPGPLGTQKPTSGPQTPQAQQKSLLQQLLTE
LRH-1 inv ag: suppresses constitutive activity of human LRH-1; O00482; HEK293T StAR-luciferase reporter, LRH-1 transfected, 24 h; inhibition, % at 3.6 µM; 0.13% of 360,000 active; AID 602396;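 active = inhibition above the mean inhibition of all tested compounds plus 3 SD, cut at about 73% in these data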
SRC2 inh: human SRC2 (NCOA2) inhibition; Q15596; HEK293 GAL4-SRC2 luciferase reporter, luminescence; inhibition, % at 9 µM; 0.17% of 370,000 active; AID 651957;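 active = inhibition above the mean inhibition of all tested compounds plus 3 SD, set per campaign, cut at about 52% in these data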
NCOA3 inh: inhibitors of human steroid receptor coactivator 3 (SRC3); Q9Y6Q9; HEK293 GAL4-SRC3 luciferase reporter, luminescence; inhibition, % at 3.6 µM; 0.17% of 360,000 active; AID 588352;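 active = inhibition above a per-campaign cutoff, the mean of all compounds plus 3 SD, cut at about 60% in these data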;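 note: higher means less SRC3-driven luciferase light from the GAL4 reporter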
COUP-TFII inh: blocks human COUP-TFII nuclear receptor; P24468; HEK293T NGFI-A luciferase reporter, luminescence; inhibition, % at 8.6 µM; 0.7% of 370,000 active; AID 686940;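 active = inhibition above a per-plate cutoff, mean inhibition of test wells between control levels plus 3 SD, cut at about 38% in these data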;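 note: cells cotransfected with COUP-TFII expression vector driving the NGFI-A reporter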
GalR3 antagonist: antagonists of human GalR3 | O60755 | HEK293 GalR3-CNG cAMP membrane potential fluorescence; galR3 body fused to GalR1 C-terminus | inhibition, % at 3 µM | 0.44% of 360,000 active | AID 651719;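 active = inhibition above the screen-wide average plus 3 SD, cut at about 13% in these data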;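 note: forskolin and galanin both at EC90 stimulate the cells; cAMP rise reported by CNG channel membrane potential dye signal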
Gal4-VP16 ctr: VP16 inhibition counter-screen for COUP-TFII | shares compounds with COUP-TFII inh | HEK293 Gal4-VP16 luciferase reporter, luminescence | inhibition, % at 8.5 µM | 25% of 2,500 active; in the data active = inhibition above about 13%
NR2F2 inh conf: confirmation of human COUP-TFII (NR2F2) inhibitors | 45% of 2,500 active | HEK293 NGFI-A luciferase reporter, luminescence | shares compounds with COUP-TFII inh | AID 687008 | inhibition, % at 8.5 µM;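 active = mean inhibition over three repeats above a set limit taken from the earlier primary screen, cut at about 38% in these data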
Numbers stand for hits; . = inactive; / = no result shown.

SMILES	SRC1 inh	LRH-1 inv ag	SRC2 inh	NCOA3 inh	COUP-TFII inh	GalR3 antagonist	Gal4-VP16 ctr	NR2F2 inh conf
COc1ccc(CC2=NCCc3cc(OC)c(OC)cc32)cc1OC	.	.	.	.	.	.	/	/
CC(N)C(=O)NC1C2C(=C(O)CC(O)C2O)C(=O)OC1(C)C(Cl)Cl (stereo unspecified)	93	97	64	91	76	.	.	57
COc1ccc(Cc2nccc3cc(OC)c(OC)cc23)cc1OC	.	.	.	.	40	/	.	.
Cc1ccc(-c2cc(-c3ccccc3)cc(-c3ccccc3)[n+]2-c2ccccc2)cc1	.	98	75	84	76	.	31	89
O=c1[nH]c(O)c(N=Nc2ccc3c(c2)OCCO3)c(=O)[nH]1	67	.	59	69	82	.	.	64
CCC(C)c1cnc(CC(C)C)c(=O)n1O (stereo unspecified)	.	.	.	.	.	.	/	/
C(#CCN1CCCCC1)CN1CCCCC1	.	.	/	.	/	/	/	/
O=C(C(=O)N1CCOCC1)c1cn(CCCOc2ccccc2)c2ccccc12	.	.	.	.	.	.	/	/
COc1cc(/C=C2\C[C@H]3[C@@H]4CC=C5C[C@@H](N6CCCC6)CC[C@]5(C)[C@H]4CC[C@]3(C)[C@H]2O)cc(OC)c1OC	.	.	.	.	.	.	/	/
COc1ccc(-n2nnnc2C(CCc2ccccc2)N2CCC3(CC2)C(=O)NCN3c2ccccc2)cc1 (stereo unspecified)	.	.	.	.	.	.	/	/
CC(=O)c1cn(CCCOc2ccccc2)c2ccccc12	.	.	.	.	45	.	.	.
O=S1(=O)NCC2(CC2)CN1Cc1ccccc1	/	.	.	/	.	.	/	/
CC1CC2CC(=O)CCC2(C)C2CCC3(C)C(O)CCC3C12 (stereo unspecified)	.	.	.	.	.	.	/	/
O=[N+]([O-])c1ccc(N2CCOCC2)c2c1no[n+]2[O-]	78	92	97	91	89	.	62	.
CC1CC(C)(O)CC(C(O)CC2CC(=O)NC(=O)C2)C1=O (stereo unspecified)	94	98	72	93	87	.	.	75
